# Test results taken from PubChem BioAssay AID1159580 (chemical genetic matrix, 2015).
# Screen size: about 5,500 compounds; about 2,000 (36%) were called active. Another 18% or so got no clear call; they are omitted. The list shows a part of the results. Unmarked numbers belong to inactive results. No stated cut-off is given here; in the data, active means normalized growth mostly below about 0.91 (no sharp cut-off); inconclusive means no clear call, values can overlap the other calls; inactive means mostly above about 0.92.
# Assay: chemical genetic growth profiling, strain panel (AID 1159580);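 further: tested at 20 µM; growth read once vehicle control cultures reached saturation at 30 °C; 1 = growth at the plate median or of vehicle wells; lower values mean less growth of the strain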
# Details: S. cerevisiae deletion strains, growth OD
# [1] = locus YDL101C, strain DUN1, active compounds read low
# [2] = locus YHR030C, strain SLT2, active compounds read low
structure (smiles),measurement,setting,value
CC(C)(O)C#Cc1ccc(/C=N\Nc2ccccc2)cc1,normalized growth,"locus YAR019C, strain CDC15, active compounds read low",0.966
same,normalized growth,"locus YBL105C, strain PKC1, active compounds read low",0.963
same,normalized growth,"locus YBR135W, strain CKS1, active compounds read low",0.952
same,normalized growth,"locus YBR136W, strain MEC1, active compounds read low",0.954
same,normalized growth,"locus YBR160W, strain CDC28, active compounds read low",0.954
same,normalized growth,"locus YDL017W, strain CDC7, active compounds read low",0.961
same,normalized growth,"locus YDL028C, strain MPS1, active compounds read low",0.952
same,normalized growth,[1],0.954
same,normalized growth,"locus YDL108W, strain KIN28, active compounds read low",0.965
same,normalized growth,"locus YDL132W, strain cdc53, active compounds read low",0.949
same,normalized growth,"locus YDL214C, strain PRR2, active compounds read low",0.822
same,normalized growth,"locus YDR052C, strain DBF4, active compounds read low",0.955
same,normalized growth,"locus YDR054C, strain cdc34, active compounds read low",0.957
same,normalized growth,"locus YDR226W, strain ADK1, active compounds read low",0.968
same,normalized growth,"locus YDR477W, strain SNF1, active compounds read low",0.767
same,normalized growth,"locus YER123W, strain YCK3, active compounds read low",0.569 (active)
same,normalized growth,"locus YER133W, strain GLC7, active compounds read low",0.799
same,normalized growth,"locus YFL009W, strain cdc4, active compounds read low",0.948
same,normalized growth,"locus YFL029C, strain CAK1, active compounds read low",0.957
same,normalized growth,"locus YFR003C, strain YPI1, active compounds read low",0.957
same,normalized growth,"locus YFR019W, strain FAB1, active compounds read low",0.589 (active)
same,normalized growth,"locus YFR028C, strain CDC14, active compounds read low",0.965
same,normalized growth,"locus YGR040W, strain KSS1, active compounds read low",0.784
same,normalized growth,"locus YGR052W, strain FMP48, active compounds read low",0.716
same,normalized growth,"locus YGR092W, strain DBF2, active compounds read low",0.13 (active)
same,normalized growth,[2],0.507 (active)
same,normalized growth,"locus YHR079C, strain IRE1, active compounds read low",0.585
same,normalized growth,"locus YHR082C, strain KSP1, active compounds read low",0.795
same,normalized growth,"locus YHR205W, strain SCH9, active compounds read low",0.88
same,normalized growth,"locus YIL147C, strain SLN1, active compounds read low",0.954
same,normalized growth,"locus YJL095W, strain BCK1, active compounds read low",0.497 (active)
same,normalized growth,"locus YJL128C, strain PBS2, active compounds read low",0.995
same,normalized growth,"locus YJR016C, strain ILV3, active compounds read low",0.948
same,normalized growth,"locus YJR066W, strain TOR1 (second series), active compounds read low",0.557 (active)
same,normalized growth,"locus YJR066W, strain TOR1, active compounds read low",0.644
same,normalized growth,"locus YKL048C, strain ELM1, active compounds read low",0.756 (active)
same,normalized growth,"locus YKL101W, strain HSL1, active compounds read low",0.78
same,normalized growth,"locus YKL193C, strain SDS22, active compounds read low",0.954
same,normalized growth,"locus YKL203C, strain TOR2, active compounds read low",0.831
same,normalized growth,"locus YLR113W, strain HOG1, active compounds read low",0.718 (active)
same,normalized growth,"locus YLR133W, strain CKI1, active compounds read low",0.798
same,normalized growth,"locus YML070W, strain DAK1, active compounds read low",0.556 (active)
same,normalized growth,"locus YMR001C, strain CDC5, active compounds read low",0.96
same,normalized growth,"locus YMR205C, strain PFK2 (second series), active compounds read low",0.872
same,normalized growth,"locus YMR277W, strain FCP1, active compounds read low",0.963
same,normalized growth,"locus YNL006W, strain LST8, active compounds read low",0.954
same,normalized growth,"locus YNL020C, strain ARK1, active compounds read low",0.811
same,normalized growth,"locus YNL161W, strain CBK1, active compounds read low",0.954
same,normalized growth,"locus YNL183C, strain NPR1, active compounds read low",0.735
same,normalized growth,"locus YNL207W, strain RIO2, active compounds read low",0.958
same,normalized growth,"locus YNL222W, strain SSU72, active compounds read low",0.953
same,normalized growth,"locus YNL307C, strain MCK1 (second series), active compounds read low",0.41 (active)
same,normalized growth,"locus YOL078W, strain AVO1, active compounds read low",0.952
same,normalized growth,"locus YOL136C, strain PFK27, active compounds read low",0.614 (active)
same,normalized growth,"locus YOR061W, strain CKA2, active compounds read low",0.366 (active)
same,normalized growth,"locus YOR119C, strain RIO1, active compounds read low",0.799
same,normalized growth,"locus YOR231W, strain MKK1, active compounds read low",0.551 (active)
same,normalized growth,"locus YOR329C, strain SCD5, active compounds read low",0.955
same,normalized growth,"locus YPL031C, strain PHO85, active compounds read low",0.686
same,normalized growth,"locus YPL153C, strain RAD53, active compounds read low",0.565 (active)
same,normalized growth,"locus YPL204W, strain HRR25, active compounds read low",0.602 (active)
same,normalized growth,"locus YPL209C, strain IPL1, active compounds read low",0.959
same,normalized growth,"locus YPL256C, strain CLN2, active compounds read low",0.766 (active)
same,normalized growth,"locus YPR025C, strain CCL1, active compounds read low",0.948
same,normalized growth,"locus YPR106W, strain ISR1, active compounds read low",0.974
same,normalized growth,"locus YPR111W, strain DBF20, active compounds read low",0.968
same,normalized growth,"strain NNK1, active compounds read low",0.979
same,normalized growth,"strain TSCII, active compounds read low",0.951
CC(C)(O)C#Cc1ccc(/C=N\O)cc1,normalized growth,"locus YAL013W, strain DEP1, active compounds read low",1.01
same,normalized growth,"locus YBR229C, strain ROT2, active compounds read low",0.996
same,normalized growth,[1],0.99
same,normalized growth,"locus YDL134C, strain PPH21, active compounds read low",0.981
same,normalized growth,"locus YDR150W, strain NUM1, active compounds read low",0.938
same,normalized growth,"locus YEL061C, strain CIN8, active compounds read low",0.984
same,normalized growth,"locus YGR078C, strain PAC10, active compounds read low",1.03
same,normalized growth,[2],1
same,normalized growth,"locus YHR087W, strain rtc3, active compounds read low",0.988
same,normalized growth,"locus YJR043C, strain POL32, active compounds read low",1.02
same,normalized growth,"locus YJR075W, strain HOC1, active compounds read low",0.992
same,normalized growth,"locus YKL190W, strain CNB1, active compounds read low",1
same,normalized growth,"locus YLR039C, strain RIC1, active compounds read low",0.991
same,normalized growth,"locus YLR058C, strain SHM2 (second series), active compounds read low",1.01
same,normalized growth,"locus YLR085C, strain ARP6, active compounds read low",0.939
same,normalized growth,"locus YLR262C, strain YPT6, active compounds read low",0.968
same,normalized growth,"locus YML094W, strain GIM5, active compounds read low",0.975
same,normalized growth,"locus YMR219W, strain ESC1, active compounds read low",0.987
same,normalized growth,"locus YMR263W, strain SAP30, active compounds read low",0.962
same,normalized growth,"locus YNL128W, strain TEP1, active compounds read low",0.998
same,normalized growth,"locus YNL153C, strain GIM3, active compounds read low",1
same,normalized growth,"locus YNL298W, strain CLA4 (second series), active compounds read low",0.977
same,normalized growth,"locus YNL322C, strain KRE1, active compounds read low",0.992
same,normalized growth,"locus YNR030W, strain Alg12, active compounds read low",1
same,normalized growth,"locus YPL055C, strain LGE1, active compounds read low",0.936
same,normalized growth,"locus YPL241C, strain CIN2, active compounds read low",0.959
same,normalized growth,"locus YPR135W, strain CTF4, active compounds read low",0.994
